# According to publication PMC7862700, “An all-to-all approach to the identification of sequence-specific readers for epigenetic DNA modifications on cytosine”:
# Legend:
# Test in all cases: DAPPL (digital affinity profiling via proximity ligation, sequencing); 10 mM Tris-HCl pH 7.5, 50 mM NaCl, 1 mM DTT, 4% glycerol, room temperature, 30 min; GST-TFs on glutathione beads, 16-mer random dsDNA library, 0.1% formaldehyde crosslink after washing; high values mean tight binding
# HSF1 = HSF1 (Homo sapiens, UniProt Q00613 1-529); conditions: protein: recombinant; tags: N-terminal GST; chain copies: 3; dsDNA, one strand shown
# HSF1, sequence (Q00613 whole entry, the tested form may be a part): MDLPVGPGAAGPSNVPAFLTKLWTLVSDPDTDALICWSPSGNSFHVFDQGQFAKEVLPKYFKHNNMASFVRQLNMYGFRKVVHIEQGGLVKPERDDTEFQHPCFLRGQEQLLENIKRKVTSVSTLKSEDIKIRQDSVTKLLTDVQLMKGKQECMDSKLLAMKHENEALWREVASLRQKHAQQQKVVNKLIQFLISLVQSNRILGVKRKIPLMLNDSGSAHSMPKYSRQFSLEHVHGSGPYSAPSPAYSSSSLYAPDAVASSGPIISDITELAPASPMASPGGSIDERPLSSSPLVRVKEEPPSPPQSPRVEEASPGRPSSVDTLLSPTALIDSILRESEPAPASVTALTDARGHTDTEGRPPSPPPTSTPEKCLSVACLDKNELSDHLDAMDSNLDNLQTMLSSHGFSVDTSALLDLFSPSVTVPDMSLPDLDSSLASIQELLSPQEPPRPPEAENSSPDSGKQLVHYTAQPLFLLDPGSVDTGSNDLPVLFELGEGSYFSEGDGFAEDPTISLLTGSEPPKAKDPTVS
# Procedure, shortened: (§1)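 Binding signal is each hexamer's read frequency for a factor divided by its frequency in the tag-only sample. The factors were GST-fused human transcription factors from yeast, captured on glutathione beads, DNA-barcoded and pooled with that sample. Pools were incubated with 200 nmole of a random double-stranded 16-mer DNA library in Tris/NaCl/DTT/glycerol buffer at room temperature for 30 min, then washed, crosslinked with 0.1% formaldehyde, proximity-ligated with BsaI/T4 ligase (1 h, 37 °C), PCR-amplified and sequenced on an Illumina NextSeq500.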
# ELK1 = biological target: T1, ELK1 (Homo sapiens, UniProt P19419 1-428); conditions: protein: recombinant; tags: N-terminal GST; dsDNA, one strand shown
# T1 sequence: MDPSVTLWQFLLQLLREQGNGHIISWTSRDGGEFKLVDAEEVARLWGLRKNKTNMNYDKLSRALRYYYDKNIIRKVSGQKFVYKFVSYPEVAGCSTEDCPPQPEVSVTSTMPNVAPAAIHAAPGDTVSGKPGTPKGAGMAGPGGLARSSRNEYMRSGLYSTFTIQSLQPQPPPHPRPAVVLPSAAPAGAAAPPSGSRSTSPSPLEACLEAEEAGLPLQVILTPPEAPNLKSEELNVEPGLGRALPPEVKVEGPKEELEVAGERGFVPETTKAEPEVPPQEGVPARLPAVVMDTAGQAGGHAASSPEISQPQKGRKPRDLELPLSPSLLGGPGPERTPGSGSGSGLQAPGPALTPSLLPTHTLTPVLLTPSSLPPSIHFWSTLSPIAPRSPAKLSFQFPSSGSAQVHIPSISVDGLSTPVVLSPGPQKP
# Procedure, shortened: as §1
# GABPA = biological target: T2, GABPA (Homo sapiens, UniProt Q06546 1-454); conditions: protein: recombinant; tags: N-terminal GST; dsDNA, one strand shown
# T2 sequence: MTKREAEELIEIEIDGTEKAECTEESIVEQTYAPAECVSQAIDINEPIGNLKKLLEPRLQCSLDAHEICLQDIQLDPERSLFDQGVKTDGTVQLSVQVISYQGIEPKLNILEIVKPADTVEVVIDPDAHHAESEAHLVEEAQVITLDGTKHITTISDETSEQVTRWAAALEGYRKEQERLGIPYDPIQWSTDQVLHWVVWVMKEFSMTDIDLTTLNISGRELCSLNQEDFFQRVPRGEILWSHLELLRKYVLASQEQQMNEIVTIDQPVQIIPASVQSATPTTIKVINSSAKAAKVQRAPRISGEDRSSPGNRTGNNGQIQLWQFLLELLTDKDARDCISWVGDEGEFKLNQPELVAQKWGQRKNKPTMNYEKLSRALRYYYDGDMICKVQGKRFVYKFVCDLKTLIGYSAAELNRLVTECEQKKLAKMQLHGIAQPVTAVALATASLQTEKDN
# Procedure, shortened: as §1
# ELF1 = ELF1 (Homo sapiens, UniProt P32519 1-619); conditions: protein: recombinant; tags: N-terminal GST; dsDNA, one strand shown
# ELF1, sequence (P32519 whole entry): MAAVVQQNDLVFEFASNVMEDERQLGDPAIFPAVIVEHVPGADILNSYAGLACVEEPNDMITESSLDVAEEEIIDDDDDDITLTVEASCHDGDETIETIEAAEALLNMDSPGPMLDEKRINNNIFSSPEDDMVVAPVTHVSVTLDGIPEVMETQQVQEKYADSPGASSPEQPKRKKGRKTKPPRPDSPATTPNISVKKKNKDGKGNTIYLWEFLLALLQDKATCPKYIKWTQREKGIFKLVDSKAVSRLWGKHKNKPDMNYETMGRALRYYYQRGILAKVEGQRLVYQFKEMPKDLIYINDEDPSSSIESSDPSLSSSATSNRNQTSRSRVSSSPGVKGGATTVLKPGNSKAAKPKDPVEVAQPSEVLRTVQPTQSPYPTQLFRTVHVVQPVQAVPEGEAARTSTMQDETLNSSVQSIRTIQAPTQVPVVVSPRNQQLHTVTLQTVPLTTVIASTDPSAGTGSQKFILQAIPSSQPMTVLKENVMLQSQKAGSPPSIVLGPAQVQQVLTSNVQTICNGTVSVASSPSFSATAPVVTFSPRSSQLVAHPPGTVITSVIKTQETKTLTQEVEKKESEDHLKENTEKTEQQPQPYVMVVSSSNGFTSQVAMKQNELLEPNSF
# Procedure, shortened: as §1
# ELK3 = biological target: T3, ELK3 (Homo sapiens, UniProt P41970 1-407); conditions: protein: recombinant; tags: N-terminal GST; dsDNA, one strand shown
# T3 sequence: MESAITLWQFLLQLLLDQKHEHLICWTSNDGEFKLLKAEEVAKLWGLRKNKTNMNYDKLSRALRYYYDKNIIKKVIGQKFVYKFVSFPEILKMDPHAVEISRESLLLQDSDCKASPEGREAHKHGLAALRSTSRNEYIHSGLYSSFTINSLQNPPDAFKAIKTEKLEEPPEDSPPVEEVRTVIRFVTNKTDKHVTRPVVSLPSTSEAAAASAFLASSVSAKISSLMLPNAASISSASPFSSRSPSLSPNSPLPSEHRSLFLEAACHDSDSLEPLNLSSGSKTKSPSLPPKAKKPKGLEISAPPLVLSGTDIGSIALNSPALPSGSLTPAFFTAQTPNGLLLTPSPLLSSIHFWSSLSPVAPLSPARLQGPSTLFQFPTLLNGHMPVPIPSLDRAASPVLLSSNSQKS
# Procedure, shortened: as §1
# SPIC = biological target: T4, SPIC (Homo sapiens, UniProt Q8N5J4 1-248); conditions: protein: recombinant; tags: N-terminal GST; dsDNA, one strand shown
# T4 sequence: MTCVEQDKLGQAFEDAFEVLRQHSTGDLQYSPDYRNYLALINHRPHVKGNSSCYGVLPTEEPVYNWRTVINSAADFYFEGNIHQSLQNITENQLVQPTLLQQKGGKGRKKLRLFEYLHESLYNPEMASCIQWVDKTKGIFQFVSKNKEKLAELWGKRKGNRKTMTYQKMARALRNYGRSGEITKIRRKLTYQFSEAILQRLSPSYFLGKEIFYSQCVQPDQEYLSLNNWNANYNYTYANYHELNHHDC
# Procedure, shortened: as §1
# ELK4 = biological target: T5, ELK4 (Homo sapiens, UniProt P28324-2 1-405); conditions: protein: recombinant; tags: N-terminal GST; dsDNA, one strand shown
# T5 sequence: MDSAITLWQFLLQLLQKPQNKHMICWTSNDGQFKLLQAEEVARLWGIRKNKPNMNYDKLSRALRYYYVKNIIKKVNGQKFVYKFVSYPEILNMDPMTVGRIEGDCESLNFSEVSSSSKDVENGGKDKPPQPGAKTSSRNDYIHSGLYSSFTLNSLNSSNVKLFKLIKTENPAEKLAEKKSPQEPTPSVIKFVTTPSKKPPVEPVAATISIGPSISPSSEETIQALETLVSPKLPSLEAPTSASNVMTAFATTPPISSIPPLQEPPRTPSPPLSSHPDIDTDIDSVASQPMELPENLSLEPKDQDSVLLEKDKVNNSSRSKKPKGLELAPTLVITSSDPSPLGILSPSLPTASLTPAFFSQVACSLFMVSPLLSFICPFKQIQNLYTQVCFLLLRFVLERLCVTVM
# Procedure, shortened: as §1
# ETV2 = biological target: T6, ETV2 (Homo sapiens, UniProt O00321 1-342); conditions: protein: recombinant; tags: N-terminal GST; dsDNA, one strand shown
# T6 sequence: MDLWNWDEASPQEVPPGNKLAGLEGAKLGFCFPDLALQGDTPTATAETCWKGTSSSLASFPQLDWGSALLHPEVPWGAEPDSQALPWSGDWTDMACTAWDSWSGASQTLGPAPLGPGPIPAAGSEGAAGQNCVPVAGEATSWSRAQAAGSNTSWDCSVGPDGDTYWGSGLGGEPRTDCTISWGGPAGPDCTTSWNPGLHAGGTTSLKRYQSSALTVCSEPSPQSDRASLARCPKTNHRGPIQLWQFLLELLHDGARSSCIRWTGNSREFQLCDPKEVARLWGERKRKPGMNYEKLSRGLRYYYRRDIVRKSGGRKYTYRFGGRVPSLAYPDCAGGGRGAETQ
# Procedure, shortened: as §1
# CRX = CRX (Homo sapiens, UniProt O43186 1-299); conditions: protein: recombinant; tags: N-terminal GST; dsDNA, one strand shown
# CRX, sequence (O43186 whole entry): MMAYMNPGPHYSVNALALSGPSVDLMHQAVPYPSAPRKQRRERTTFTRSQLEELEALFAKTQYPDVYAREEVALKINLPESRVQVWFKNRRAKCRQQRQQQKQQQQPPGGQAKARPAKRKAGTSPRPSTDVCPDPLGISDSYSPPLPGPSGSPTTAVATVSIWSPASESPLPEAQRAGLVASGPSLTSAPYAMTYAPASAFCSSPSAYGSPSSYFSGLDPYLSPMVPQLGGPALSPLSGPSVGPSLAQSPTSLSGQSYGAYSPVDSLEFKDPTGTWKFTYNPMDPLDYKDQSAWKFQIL
# Procedure, shortened: as §1
# ERF = biological target: T7, ERF (Homo sapiens, UniProt P50548 1-548); conditions: protein: recombinant; tags: N-terminal GST; dsDNA, one strand shown
# T7 sequence: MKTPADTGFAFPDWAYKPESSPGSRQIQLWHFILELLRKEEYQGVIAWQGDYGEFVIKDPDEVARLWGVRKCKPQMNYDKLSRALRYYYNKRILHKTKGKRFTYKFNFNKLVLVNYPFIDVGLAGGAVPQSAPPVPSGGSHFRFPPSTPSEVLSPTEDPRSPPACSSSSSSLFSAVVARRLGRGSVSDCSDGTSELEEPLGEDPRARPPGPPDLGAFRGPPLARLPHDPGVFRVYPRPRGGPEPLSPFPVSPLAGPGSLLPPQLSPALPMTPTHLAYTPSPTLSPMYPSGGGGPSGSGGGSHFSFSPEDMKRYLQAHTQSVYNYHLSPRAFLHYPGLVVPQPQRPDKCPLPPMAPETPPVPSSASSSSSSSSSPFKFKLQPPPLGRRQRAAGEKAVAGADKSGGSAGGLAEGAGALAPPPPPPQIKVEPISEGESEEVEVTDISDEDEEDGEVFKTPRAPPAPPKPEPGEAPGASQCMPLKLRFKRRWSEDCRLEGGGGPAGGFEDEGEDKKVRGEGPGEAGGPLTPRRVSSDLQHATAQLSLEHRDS
# Procedure, shortened: as §1
# SPDEF = biological target: T8, SPDEF (Homo sapiens, UniProt O95238 1-335); conditions: protein: recombinant; tags: N-terminal GST; dsDNA, one strand shown
# T8 sequence: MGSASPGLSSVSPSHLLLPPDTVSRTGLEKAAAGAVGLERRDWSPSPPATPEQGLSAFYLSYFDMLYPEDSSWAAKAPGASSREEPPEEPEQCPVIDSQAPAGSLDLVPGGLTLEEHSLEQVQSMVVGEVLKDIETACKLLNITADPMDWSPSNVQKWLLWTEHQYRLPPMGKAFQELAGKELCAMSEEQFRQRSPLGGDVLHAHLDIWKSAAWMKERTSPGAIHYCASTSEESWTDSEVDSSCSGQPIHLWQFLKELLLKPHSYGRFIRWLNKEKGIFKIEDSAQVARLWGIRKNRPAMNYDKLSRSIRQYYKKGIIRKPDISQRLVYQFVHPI
# Procedure, shortened: as §1
# ETV7 = biological target: T9, ETV7 (Homo sapiens, UniProt Q9Y603 1-341); conditions: protein: recombinant; tags: N-terminal GST; dsDNA, one strand shown
# T9 sequence: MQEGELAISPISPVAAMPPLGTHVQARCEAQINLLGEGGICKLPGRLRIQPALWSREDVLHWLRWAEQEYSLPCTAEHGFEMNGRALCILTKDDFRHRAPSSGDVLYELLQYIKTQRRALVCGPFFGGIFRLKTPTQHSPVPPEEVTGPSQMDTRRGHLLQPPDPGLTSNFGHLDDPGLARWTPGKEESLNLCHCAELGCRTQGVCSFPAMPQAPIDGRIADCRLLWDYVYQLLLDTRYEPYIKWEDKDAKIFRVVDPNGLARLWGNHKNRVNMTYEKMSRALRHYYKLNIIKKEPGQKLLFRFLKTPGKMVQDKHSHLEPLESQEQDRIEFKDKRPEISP
# Procedure, shortened: as §1
# ETV3 = biological target: T10, ETV3 (Homo sapiens, UniProt P41162-2 1-143); conditions: protein: recombinant; tags: N-terminal GST; dsDNA, one strand shown
# T10 sequence: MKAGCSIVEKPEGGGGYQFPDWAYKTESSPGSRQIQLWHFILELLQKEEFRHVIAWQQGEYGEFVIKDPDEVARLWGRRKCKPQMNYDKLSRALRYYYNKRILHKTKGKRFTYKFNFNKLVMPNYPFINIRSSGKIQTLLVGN
# Procedure, shortened: as §1
sequence,measurement,setting,value
TCCGAG,binding signal,HSF1,"1.03 fold enrichment (6-mer frequency, TF over GST control)"
CGAGTA,binding signal,HSF1,"1.1 fold enrichment (6-mer frequency, TF over GST control)"
ATCGAG,binding signal,HSF1,"1.49 fold enrichment (6-mer frequency, TF over GST control)"
CGCGAA,binding signal,ELK1,"1.04 fold enrichment (6-mer frequency, TF over GST control)"
same,binding signal,GABPA,"1.01 fold enrichment (6-mer frequency, TF over GST control)"
same,binding signal,ELF1,"1.03 fold enrichment (6-mer frequency, TF over GST control)"
same,binding signal,ELK3,"1.05 fold enrichment (6-mer frequency, TF over GST control)"
same,binding signal,HSF1,"1.76 fold enrichment (6-mer frequency, TF over GST control)"
same,binding signal,SPIC,"1.02 fold enrichment (6-mer frequency, TF over GST control)"
same,binding signal,ELK4,"1.08 fold enrichment (6-mer frequency, TF over GST control)"
same,binding signal,ETV2,"1.11 fold enrichment (6-mer frequency, TF over GST control)"
same,binding signal,CRX,"1.05 fold enrichment (6-mer frequency, TF over GST control)"
same,binding signal,ERF,"1.01 fold enrichment (6-mer frequency, TF over GST control)"
same,binding signal,SPDEF,"1.01 fold enrichment (6-mer frequency, TF over GST control)"
same,binding signal,ETV7,"1.1 fold enrichment (6-mer frequency, TF over GST control)"
same,binding signal,ETV3,"1.01 fold enrichment (6-mer frequency, TF over GST control)"
